The source of these data is PubChem BioAssay AID720550 (National Center for Advancing Translational Sciences (NCATS), 2013).

Inconclusive results are not listed. Active and inactive are the calls of the source. Calls follow the shape of the dose curve; as a rule, active = well fitted curve in the direction sought with a large enough effect; inconclusive = small, poorly fitted or top-dose-only effect, or another doubt; inactive = no such curve, though single readings can be large or run the other way.

A short description of the test: qHTS for Inhibitors of Bloom's syndrome helicase (BLM): Thiazole Orange DNA Binding Counterscreen for SAR. The settings on record: fluorescence; Potency: Thiazole orange DNA displacement; series mostly up to 57.1 µM; activity change, negative = displacement: at the top concentration. The essentials: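 Counterscreen for nonspecific DNA binding: thiazole orange (100 nM) pre-bound to 50 nM unlabeled DNA, test compound added, 15 min room-temperature incubation, then ex 480/em 530 nm fluorescence measured; lack of displacement preferred.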
As for `Cc1ccc(-c2nnc(NC(=O)Nc3ccc4ccccc4c3)s2)cc1`, the “activity change, negative = displacement” value is 18.5% (inactive). Take `N#Cc1cc(NC(=O)Nc2nnc(-c3ccncc3)s2)ccc1-c1cn[nH]c1`: the “activity change, negative = displacement” value was -13.8% (inactive).

Regarding `CN(C(=O)Nc1ccc2ccccc2c1)c1nnc(-c2ccncc2)s1`, the “activity change, negative = displacement” value is 387% (inactive). `O=C(Nc1ccc2ccccc2c1)Nc1nnc(-c2ccccc2)s1`: the “activity change, negative = displacement” value was 93% (inactive).

With `O=C(Nc1ccc(Cl)c(Cl)c1)Nc1nnc(C2CCCCC2)s1`, the “activity change, negative = displacement” value is 46.9% (inactive). Turning to `O=C(Nc1ccccc1)Nc1nnc(-c2ccncc2)s1`, the “activity change, negative = displacement” value was 4.99% (inactive). `CC(C)(C)c1ccc(-c2nnc(NC(=O)Nc3ccc4ccccc4c3)s2)cc1`: the “activity change, negative = displacement” value was 12.2% (inactive).

Turning to `CC(C)(C)c1cccc(NC(=O)Nc2nnc(-c3ccncc3)s2)c1`, the “activity change, negative = displacement” value is -29.7% (inactive).

As for `O=C(Nc1nnc(-c2ccncc2)s1)Nc1cc(C(F)(F)F)ccc1F`, the “activity change, negative = displacement” value was 20% (inactive). As for `O=C(Nc1ccc2c(c1)OCO2)Nc1nnc(-c2ccncc2)s1`, the “activity change, negative = displacement” value was -28.2% (inactive). In the case of `O=C(Nc1ccc(Cl)c(Cl)c1)Nc1nnc(NC2CCNCC2)s1`, the “activity change, negative = displacement” value is -3.25% (inactive).

Regarding `O=C(Nc1ccc(Cl)c(Cl)c1)Nc1nnc(N2CCNCC2)s1`, the “activity change, negative = displacement” value is -21.8% (inactive).

For `O=C(Nc1cccc(C(=O)O)c1)Nc1nnc(-c2ccncc2)s1`, the “activity change, negative = displacement” value was 18.2% (inactive). Consider `O=C(Nc1ccc(F)nc1)Nc1nnc(-c2ccncc2)s1`, for which the “activity change, negative = displacement” value is 19.6% (inactive). With `CC(=O)c1ccc(NC(=O)Nc2nnc(-c3ccncc3)s2)cc1` the figure was -9.66% (inactive); with `N#Cc1ccc(NC(=O)Nc2nnc(-c3ccncc3)s2)cc1`, 62.4% (inactive). To `O=C(Nc1ccc(-c2cn[nH]c2)c(C(F)(F)F)c1)Nc1nnc(-c2ccncc2)s1` belongs 35.2% (inactive); to `N#Cc1cccc(NC(=O)Nc2nnc(-c3ccncc3)s2)c1`, 26.6% (inactive). As for `CCCCCCNC(=O)Nc1nnc(-c2ccncc2)s1`, the “activity change, negative = displacement” value was -0.682% (inactive).

As for `COc1ccc(-c2nnc(NC(=O)Nc3ccc4ccccc4c3)s2)cc1OC`, the “activity change, negative = displacement” value was 141% (inactive).
